# In ChEMBL document CHEMBL3988442, “University of Dundee, Small-Polar-MMV Screening Library” (2021):
# In all, about 69,000 compounds went through this assay and about 950 (1.4%) showed an effect of 50% or more. The entries come from a sample that favours strong results as a whole.
# Test system: Mycobacterium tuberculosis
# Assay: Cornell M. t heat shock assay; also: in the data most compounds retested in dose-response had high values
# Type: functional, organism-based
# Design: dose or concentration left out as unconfirmed
row,Compound,Percent Effect
1,c1cnn(CCNCCCOc2ccc3c(c2)OCO3)c1,0.6427%
2,COCCNc1nc2c(c(NCc3ccncc3)n1)CCNCC2,-8.417%
3,Cc1noc(C)c1C(=O)NCc1ccnc(OCC(F)(F)F)c1,0.8028%
4,CCOCC1c2c(ncn2C)CCN1C(=O)c1ccoc1 (stereo not given),35.15%
5,CC(Cn1cccn1)NCc1csc(-c2ccccc2F)n1 (stereo not given),54.47%
6,Cc1cnc(N2CCC3(CCN(Cc4csc(C)n4)C3=O)C2)nc1.O=C(O)C(F)(F)F (stereo not given),-3.389%
7,CCCC1CCCN(Cc2csc(-c3cnn(C)c3)n2)CC1 (stereo not given),101.6%
8,CN1CCC2(CC1)CC(NC(=O)c1csnn1)c1ccccc1O2.O=C(O)C(F)(F)F (stereo not given),76.95%
9,Cc1nc(CN2CCCC2c2ccsc2)nc2ccccc12 (stereo not given),40.46%
10,Cc1nc(CN2CCCC(N(C)CCCc3ccccc3)C2)no1 (stereo not given),-1.488%
11,Cc1cc(NC(=O)Cn2nc(C)c(C#N)c2N)ccc1Br,-21.12%
12,O=C(O)C(F)(F)F.c1cnc(NCc2nnn3c2CN(Cc2ccco2)CCC3)nc1,-16.16%
13,Cc1ccccc1C1CCCN1Cc1nc2c(cnn2C)c(=O)[nH]1 (stereo not given),-11.52%
14,Cc1cc(C)n(CC2CCCCN2CC(=O)Nc2nnc(C)s2)n1 (stereo not given),10.12%
15,O=C(c1cc[nH]n1)N1CCc2ncnc(NCc3ccccn3)c2CC1,-1.441%
16,CC(C)Cc1cc(NC(=O)c2ccccc2)n(C)n1,19.61%
17,Cc1ccc(CN2CC[C@@H]3OCCN(S(C)(=O)=O)[C@H]3CC2)s1.O=C(O)C(F)(F)F,16.37%
18,C/N=C1/c2cc3cc(OC)ccc3n2CCN1Cc1ccccc1.Cl,-17.35%
19,Cc1cccc(-c2noc(CN3CCOCC3C)n2)c1 (stereo not given),-19.27%
20,CCCc1nc(CNCC2CCCN2c2cccnn2)cs1 (stereo not given),2.805%
21,Cc1ccc(N2CCC3(CCN(C(=O)c4ccoc4)CC3)CC2)nn1.O=C(O)C(F)(F)F,-13.67%
22,Cc1ccc(C(=O)N2C[C@@H]3CC[C@H](C2)N(Cc2ccccc2)C3)cn1,-13.46%
23,Cl.c1ccc(CNc2cc(C3CCCNC3)ccn2)nc1 (stereo not given),18.31%
24,CN(C(=O)C1CCOCC1)[C@@H]1CCC[C@@H](N2CCOCC2)[C@@H]1O,-10.17%

row,Compound,Percent Effect
1,Cn1cc(-c2csc(N3CCCCCC3)n2)cn1,70.2%
2,c1nc(N2CCOC(Cn3cncn3)C2)c2sccc2n1 (stereo not given),-23.67%
3,O=C(NCCCN1CCOCC1)c1ccc(-n2ccc3ccccc32)s1,14.99%
4,CCn1ncc2c1CN(CCc1cccc(Cl)c1)CC2COC.O=C(O)C(F)(F)F.O=C(O)C(F)(F)F (stereo not given),-10.95%
5,CCN(Cc1ccncc1)c1cc(C2CCNCC2)nc(C)n1,-13.1%
6,O=C(O)C(F)(F)F.O=C1CCCN1Cc1nnc2n1CCN(Cc1ccco1)CC2,8.62%
7,CCOC1COC2(CCN(CC3CCOCC3)CC2)C1.O=C(O)C(F)(F)F (stereo not given),-19.84%
8,O=C(O)C(F)(F)F.O=c1ccc2c([nH]1)CCC(NCc1ccc(F)cc1)C2 (stereo not given),-5.527%
9,CC(C)NC(=O)c1cc2c(s1)CCN2C(=O)CN(C)C,-7.193%
10,CN1CCCCC1c1ncc2c(n1)CCN(Cc1ccc(Cl)c(F)c1)C2 (stereo not given),103.7%
11,c1ccc(-c2nc3c(c(NCCc4c[nH]cn4)n2)CCNC3)cc1,103.9%
12,CC(N)Cc1ccccc1Sc1ccccc1.O=C(O)/C=C\C(=O)O (stereo not given),31.83%
13,CC(=O)N1CCc2c(nc(N(C)C)nc2NC(C)Cc2cccs2)C1 (stereo not given),23.93%
14,Fc1ccc(CN2CCC3(CC2)CCN(c2ncccn2)CC3)cc1.O=C(O)C(F)(F)F.O=C(O)C(F)(F)F,-1.526%
15,Cc1noc(C)c1CN1CCCCC1c1nc(-c2ccccc2)no1 (stereo not given),-13.3%
16,Cc1ncc(CN2CCc3c(nc(-c4ccccn4)[nH]c3=O)C2)n1C,8.847%
17,CS(=O)(=O)Cc1ccc(Cl)cc1NCc1ccccc1F,52.35%
18,CCCC(CNc1cc(C(C)C)nc2ccnn12)N(C)C (stereo not given),105.9%
19,CCOC(=O)N1CCC2(CC1)N=C(CCC(C)C)NC2=O,12.74%
20,COCc1cccc(S(=O)(=O)Nc2ncc(C)s2)c1,15.26%
21,N#Cc1ccc(C(=O)N2CC[C@H]3[C@H]2CCN3CC2CCOCC2)cc1.O=C(O)C(F)(F)F,-36.11%
22,COCCC(=O)Nc1nccn1Cc1ccc(Br)cc1,102.5%
23,Cl.c1nnc(Nc2cncc(C3CCCN3)n2)s1 (stereo not given),104.6%
24,O=C1NCC2(CCCN(C(=O)Cn3nc4ccccc4n3)CC2)O1 (stereo not given),102.6%

row,Compound,Percent Effect
1,O=C(NC1CCC1)[C@@H]1C[C@@H]2CCN(Cc3cccs3)C[C@@H]2O1.O=C(O)C(F)(F)F,3.012%
2,CCOc1ccc(CN2CCc3nc4ccsc4c(=O)n3CC2)cc1.Cl,16.23%
3,Cc1cccc(CN2CCCC3(CCC(=O)N3CCN(C)C)CC2)n1.O=C(O)C(F)(F)F.O=C(O)C(F)(F)F (stereo not given),-9.93%
4,Cc1n[nH]c(C(=O)NCc2ccnc(OCC(F)(F)F)c2)c1Br,65.15%
5,CN1CC(C)(C)CN(C(=O)CCc2ccccc2)CC1=O,21.51%
6,CC1CN(CC(=O)NCCc2ccccc2)CCN1c1nccs1 (stereo not given),-17%
7,Cc1cnn(CC(C)NCc2nc(-c3ccccn3)no2)c1 (stereo not given),-11.38%
8,CCN(CC)c1ncnc2c1CCN(C(=O)Cc1ccccn1)CC2.O=C(O)C(F)(F)F.O=C(O)C(F)(F)F,-18.08%
9,CC(C)NC(=O)N1CCC2(CCC(=O)N2CCN(C)C)CC1.O=C(O)C(F)(F)F,-12.81%
10,Cc1ccc(CNC(CN2CCN(C)CC2)c2ccccc2)cc1C (stereo not given),7.265%
11,CC[C@@H]1N(Cc2ccc(C)s2)CCC[C@]12CCC(=O)N2C.O=C(O)C(F)(F)F,1.978%
12,Cl.O=C(C1CCCC1)N1C[C@@H](c2ccsc2)[C@@H]2CN(C3CCCC3)CC[C@@H]21,3.962%
13,Cc1nc(Nc2ncc(C)s2)cc(C2CCCN2)n1.Cl (stereo not given),6.055%
14,CC/N=c1\c(NC(=O)C(C)(C)C)c(O)oc2ccccc12,-10.16%
15,O=C(O)C(F)(F)F.O=C(O)C(F)(F)F.c1ccc(OC[C@]23COC[C@H]2CN(C2CCOCC2)C3)nc1,-7.98%
16,Cc1ccc(S(=O)(=O)Nc2ccc(N3CCSCC3)c(C(=O)O)c2)s1,-1.51%
17,CC(C)c1ccc(CN2C(=O)C3(CCNCC3)Nc3ccccc32)cc1,76.57%
18,CCc1nc(C2CCCN2CCc2ccccn2)no1 (stereo not given),107.9%
19,Clc1cccc(N2CCC(NCc3cc[nH]n3)C2)c1 (stereo not given),-2.653%
20,O=C(Nc1ccccn1)c1csc(NC2CCCC2)n1,105.9%
21,O=C(CCc1n[nH]c2c1CCCC2)N1C[C@@H]2CC[C@H](C1)N(CC1CC1)C2,90.59%
22,Cc1ccc2nc(C3CCCN3Cc3scnc3C)[nH]c2c1 (stereo not given),1.494%
23,CN(C)[C@@H]1CN(C(=O)Cc2ccccc2)[C@@H]2CCCO[C@H]12.O=C(O)C(F)(F)F,-12.48%
24,CN(CCc1cccs1)C1CCCN(Cc2noc(C3CC3)n2)C1 (stereo not given),32.3%

row,Compound,Percent Effect
1,CN1CCCC1c1cccc(Cc2ccc(F)cc2)n1 (stereo not given),24.93%
2,Cc1nn(C)c(Cl)c1C1CCCN1C(=O)c1ccc(C(N)=O)cn1 (stereo not given),-15.15%
3,CN1CCOCC12CCN(C(=O)C1CCC1)CC2.O=C(O)C(F)(F)F,6.181%
4,Cc1ncsc1CN1CCOC(C)(C(=O)N(C)C)C1 (stereo not given),-16.31%
5,Cc1cc(-c2cnn(CCNC(=O)c3cnn(C)c3)c2C2CC2)on1,-6.591%
6,Cl.O=C(NC1CCCC1)c1cc(C2CCCNC2)n[nH]1 (stereo not given),2.974%
7,O=C(O)C(F)(F)F.O=C(O)C(F)(F)F.c1ccc(OCC2C[C@@H]3[C@@H](C2)OCCN3Cc2ccoc2)nc1 (stereo not given in full),14.26%
8,CN(C)S(=O)(=O)N1C[C@H]2C[C@H](C(=O)NCc3ccccc3)[C@@H](C1)O2,-32.32%
9,O=C(NCCc1ccco1)Nc1cc(C(F)(F)F)c[nH]c1=O,9.339%
10,Cc1nc(CN2C(=O)CCC23CCN(Cc2cccn2C)CC3)cs1.O=C(O)C(F)(F)F.O=C(O)C(F)(F)F,-21.2%
11,CC(C)c1cnc(CN(C)C2CCN(CCc3ccccn3)C2)o1 (stereo not given),-13.05%
12,O=C(O)C(F)(F)F.O=C(O)C(F)(F)F.O=C1[C@H]2CN(Cc3ccoc3)C[C@H]2CN1CCN1CCCC1,-10.49%
13,CNC(=O)[C@@]12CCO[C@@H]1CCN(S(=O)(=O)c1cccnc1)C2.O=C(O)C(F)(F)F,3.091%
14,Cc1sc2c(C3CCNCC3)nc(Nc3cccc(F)c3)n2c1C.Cl,26.64%
15,COc1cc(C(=O)NCc2ccc3c(c2)CCCN3C)cc(OC)c1Br,-0.1722%
16,CN(C)Cc1cncc2c1CCN(Cc1ccoc1)C2.Cl.Cl.Cl,-10.16%
17,CC(=O)N1CCC2(CC1)CN(C(=O)[C@@H]1CSCN1)c1ccc(Cl)cc12.O=C(O)C(F)(F)F,52.14%
18,CC(C)C(=O)N1CC[C@H]2N(C)CC[C@@]2(C(=O)N2CCCC2)CC1.O=C(O)C(F)(F)F,7.304%
19,COCCN1CC[C@H]2OCC[C@@H](C(=O)N3CCCO3)[C@H]2C1.O=C(O)C(F)(F)F,-19.22%
20,CCCN(C(=O)c1cccnc1)c1nc2c(s1)CCc1c-2cnn1C,19.23%
21,CC(C)C(=O)N1CC[C@@H]2[C@H](CC1)N(Cc1cccnc1)CCS2(=O)=O.O=C(O)C(F)(F)F.O=C(O)C(F)(F)F,-30.61%
22,CC(C)Oc1ncnc2c1CCN(Cc1ccco1)CC2.O=C(O)C(F)(F)F,-23.01%
23,CCN(Cc1ccc2cccc(O)c2n1)CC1CCCO1 (stereo not given),84.2%
